The structures appear in SMILES notation. ± gives the standard deviation of the averaged measurements.

Assay [1] has as its system E18 rat cortical neuron-glia co-culture. Briefly: fiber score / MBP score (myelination specific beyond OL differentiation) (ratio); higher = more myelination-specific MBP alignment. The note with it: treatment time: 8 days (DIV5-DIV13). In outline:
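Papain-dissociated primary E18 rat cortical co-cultures, plated at 20,000 cells/well on poly-d-lysine/laminin 96-well plates, were exposed to library compounds at 1 or 5 µM in myelination medium between DIV5 and DIV13. Following fixation in 4 % paraformaldehyde, cultures were stained for MBP, Olig2 and DAPI, and four 10X fields per well were analysed in duplicate wells. Values are the ratio of fiber score (continuous MBP fiber length per Olig2+ nucleus) to MBP score (thresholded MBP area × intensity per Olig2+ nucleus).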

Assay [2] has the same test system. Nature of the assay: myelination (MBP fiber length per Olig2+ nucleus), % of 1 µM DAPT response (DMSO = 0) (% of DAPT); higher = more myelination, active = 50 or more. Particulars: treatment time: 8 days (DIV5-DIV13). In short, it runs like this: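 Myelination, expressed as continuous straight MBP fiber length per Olig2+ nucleus, was normalised to 0.1 % DMSO as 0 and a 1 µM positive control as 100. The cultures were primary E18 rat cortical co-cultures dissociated with papain and plated at 20,000 cells/well on poly-d-lysine/laminin-coated 96-well plates. They received library compounds at 1 or 5 µM in myelination medium between DIV5 and DIV13. Analysis covered four 10X fields per well in duplicate wells after 4 % paraformaldehyde fixation and immunostaining for MBP and Olig2 with DAPI.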

Take `NCCc1ccc(O)c(O)c1` [Dopamine]: the “fiber score / MBP score” value in assay [1] (1 µM) stood at 1.28; in assay [1] (5 µM), 1.06. The myelination was 5.4 (inactive) in assay [2] (1 µM) and 0.308 (inactive) in assay [2] (5 µM).
Consider `C[C@@H]1C[C@H]2[C@@H]3C[C@H](F)C4=CC(=O)C=C[C@]4(C)[C@@]3(F)[C@@H](O)C[C@]2(C)[C@@]1(O)C(=O)SCF` [Fluticasone], for which the “fiber score / MBP score” value in assay [1] (1 µM) was determined as 0.729; in assay [1] (5 µM), 0.694. For the same molecule, the myelination is -47.4 (inactive) in assay [2] (1 µM) and -24.8 (inactive) in assay [2] (5 µM).
The corresponding values for `CN1[C@@H]2CC[C@H]1C[C@@H](OC(=O)c1c[nH]c3ccccc13)C2` [Tropisetron] are 0.706, 0.562, -47.4 (inactive) and -53.9 (inactive).
As to `Cc1ccc(-c2cc(C(F)(F)F)nn2-c2ccc(S(N)(=O)=O)cc2)cc1` [Celecoxib], the “fiber score / MBP score” value stood at 0.757 in assay [1] (1 µM) and 1.01 in assay [1] (5 µM). For the same molecule, the myelination in assay [2] (1 µM) was -5.22 (inactive); in assay [2] (5 µM) it was -0.0582 (inactive).
The matching figures for `Oc1ccc(/C=C/c2cc(O)cc(O)c2)cc1` [Resveratrol]: 0.549, 0.685, -12 (inactive) and -13.3 (inactive).
In the case of `CNC(=C[N+](=O)[O-])NCCSCc1csc(CN(C)C)n1` [Nizatidine], the “fiber score / MBP score” value in assay [1] (1 µM) is 0.895; in assay [1] (5 µM), 0.816. Further, the myelination in assay [2] (1 µM) was -8.02 (inactive); in assay [2] (5 µM) it was -29.5 (inactive).
The matching figures for `O=C1CC2(CCCC2)CC(=O)N1CCCCN1CCN(c2ncccn2)CC1` [Buspirone]: 0.713, 0.313, -14.9 (inactive) and -34 (inactive).
The corresponding values for `CC(=O)NS(=O)(=O)c1ccc(N)cc1` [Sulfacetamide] are 0.746, 1.2, -10.6 (inactive) and 1.76 (inactive).
The matching figures for `CC(N/C(=N\C#N)Nc1ccncc1)C(C)(C)C` (stereo unspecified) [Pinacidil]: 0.981, 0.451, 2.9 (inactive) and -19.7 (inactive).
For the molecule `Nc1nc(F)nc2c1ncn2[C@@H]1O[C@H](CO)[C@@H](O)[C@@H]1O` [Fludarabine], the “fiber score / MBP score” value was 0.675 in assay [1] (1 µM) and 0.885 in assay [1] (5 µM). Besides, the myelination in assay [2] (1 µM) is -29.4 (inactive); in assay [2] (5 µM), 34.3 (inactive).
The corresponding values for `Nc1nc2ccc(Cl)cc2c2nc(-c3ccco3)nn12` are 0.556, 0.773, -37.8 (inactive) and -3.25 (inactive).
On to `N[C@@H](C(=O)N[C@@H]1C(=O)N2C(C(=O)O)=C(CSc3c[nH]nn3)CS[C@H]12)c1ccc(O)cc1` [Cefatrizine], for which the “fiber score / MBP score” value in assay [1] (1 µM) was determined as 0.846; in assay [1] (5 µM) it was 0.832. Also, the myelination in assay [2] (1 µM) is -4.14 (inactive); in assay [2] (5 µM), -4.37 (inactive).
In the case of `Nc1ccc2cn[nH]c2c1` [6-Aminoindazole], the “fiber score / MBP score” value in assay [1] (1 µM) came to 0.529; in assay [1] (5 µM), 0.815. The myelination in assay [2] (1 µM) is -12.7 (inactive); in assay [2] (5 µM), -11.1 (inactive).
The matching figures for `O=C(O[C@@H]1Cc2c(O)cc(O)cc2O[C@@H]1c1cc(O)c(O)c(O)c1)c1cc(O)c(O)c(O)c1` [Epigallocatechin gallate]: 0.732, 1.01, -23.8 (inactive) and -10.9 (inactive).
The matching figures for `CN1C2CCCC1CC(NC(=O)c1nn(C)c3ccccc13)C2` (stereo unspecified) [Granisetron]: 0.781, 1.1, -10.7 (inactive) and 1.32 (inactive).
The matching figures for `CCOC(=O)OC(C)OC1=C(C(=O)Nc2ccccn2)N(C)S(=O)(=O)c2ccccc21` (stereo unspecified) [Ampiroxicam]: 0.796, 1.01, -15.1 (inactive) and -4.42 (inactive).
`CO[C@H]1/C=C/O[C@@]2(C)Oc3c(C)c(O)c4c(O)c(c(/C=N/N5CCN(C6CCCC6)CC5)c(O)c4c3C2=O)NC(=O)/C(C)=C\C=C\[C@H](C)[C@H](O)[C@@H](C)[C@@H](O)[C@@H](C)[C@H](OC(C)=O)[C@@H]1C` [Rifapentine]: the “fiber score / MBP score” value in assay [1] (1 µM) was determined as 0.893 ± 0.081; in assay [1] (5 µM) it was 1.12 ± 0.52. The myelination was 2.99 (inactive) in assay [2] (1 µM) and 21 (inactive) in assay [2] (5 µM).
The matching figures for `CCn1cc(C(=O)O)c(=O)c2ccc(C)nc21` [Nalidixic Acid]: 0.966, 0.797, -2.25 (inactive) and -7.26 (inactive).
On to `O=C1c2c(O)cc(O)cc2O[C@H](c2ccc(O)c(O)c2)[C@H]1O` [Distylin], for which the results for the “fiber score / MBP score” value in assay [1] (1 µM) and in assay [1] (5 µM) were 0.8 and 1.16, respectively. For the same molecule, the myelination is -6.73 (inactive) in assay [2] (1 µM) and 0.864 (inactive) in assay [2] (5 µM).
Turning to `CC(=O)Nc1nnc(S(N)(=O)=O)s1` [Acetazolamide], the results for the “fiber score / MBP score” value in assay [1] (1 µM) and in assay [1] (5 µM) were 0.846 and 0.99, respectively. In addition, the myelination was -4.45 (inactive) in assay [2] (1 µM) and -1.11 (inactive) in assay [2] (5 µM).
The corresponding values for `CN(C)CCN(Cc1ccccc1)c1ccccn1` [Tripelennamine] are 0.67, 0.588, -35.6 (inactive) and -33.5 (inactive).
The matching figures for `COc1ccc2c(c1)c(CC(=O)O)c(C)n2C(=O)c1ccc(Cl)cc1` [Indomethacin]: 0.699, 0.877, -12.4 (inactive) and -7.64 (inactive).
The matching figures for `CCOC(=O)[C@H](CCc1ccccc1)N[C@@H](C)C(=O)N1CCC[C@H]1C(=O)O` [Enalapril]: 0.732, 0.734, -22.3 (inactive) and -27.5 (inactive).
As for `CC(C)(C)NC(=O)[C@@H]1CN(Cc2cccnc2)CCN1C[C@@H](O)C[C@@H](Cc1ccccc1)C(=O)N[C@H]1c2ccccc2C[C@H]1O` [Indinavir], the “fiber score / MBP score” value in assay [1] (1 µM) was 0.908; in assay [1] (5 µM) it was 0.894. For the same molecule, the figures for the myelination in assay [2] (1 µM) and in assay [2] (5 µM) were -20.5 (inactive) and -24.1 (inactive), respectively.

Source of the values: the supplement of paper PMC4840960.
